Source: PubChem BioAssay (National Center for Advancing Translational Sciences (NCATS))
Rows were chosen to be rich in hits. Some 8.9% of all compounds tested hit in one or more screens of this group.
MCF10A rereplic = induces DNA re-replication in MCF 10a normal breast cells; MCF 10A DNA re-replication, Hoechst nuclear intensity, 48 h; Potency, µM (titrated, usually from 46.1 µM), for the others: at the top dose activity, positive = re-replication, hits mostly activators; hit rate 2.9% among 350,000; AID 624296; further: potency means the concentration at half of the fitted maximal effect; % of control where 0% means no effect; nearly all actives have a fitted effect of over 50% in size
SW480 rerep = inducers of DNA re-replication in SW480 colon cancer cells | SW480 DNA re-replication, Hoechst DNA content imaging, 48 h | AID 624297 | Potency, µM (titrated, usually from 46.1 µM), inactives show at the top dose re-replication activation, most hits filed as activators | hit rate 1.8% among 340,000; further: potency means the concentration at half of the fitted maximal effect; % of control where 0% means no effect; nearly all actives have a fitted effect of over 55% in size
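First, 250 cells per well were seeded. Next, compound or vehicle (23 nL) was pinned in, plates sat 48 hr at 37 C. Finally Hoechst was added for 40 min before fluorescence scanning.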
KB-3-1 cytotox = kills parental KB-3-1 adenocarcinoma cells; hit rate 1.4% among 400,000; Potency, µM (titrated, usually from 46.1 µM), actives largely listed as cytotoxic; KB-3-1 viability, CellTiter-Glo ATP luminescence, 72 h; further: potency means the concentration at half of the fitted maximal effect; on the % scale 0 is the no-effect control and ±100 the full control effect; nearly all actives have a fitted effect of over 60% in size
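Cytotoxicity measured as CellTiter-Glo luminescence after 72 h at 37 C. Compound titrations were pinned onto drug-naive KB-3-1 parental adenocarcinoma cells grown in DMEM with 10% FBS, and normalized data fitted to concentration-response curves.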
KB-V1 MDR tox = kills drug-selected multidrug resistant KB-V1 cells; KB-V1 MDR cells viability, CellTiter-Glo, 72 h; Potency, µM (highest dose often 46.1 µM), most hits filed as cytotoxic; hit rate 3.4% among 400,000; further: potency means the concentration at half of the fitted maximal effect; on the % scale 0 is the no-effect control and ±100 the full control effect; nearly all actives have a fitted effect of over 60% in size
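Cytotoxicity toward P-gp-expressing KB-V1 cells was determined as loss of CellTiter-Glo luminescence after 72 h at 37 degrees C. Compounds were tested in quantitative HTS format across a concentration range, with curves fitted to normalized data.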
D3 ag = D3 dopamine receptor (human) agonism | hit rate 0.58% among 410,000 | max activation, % | D3R DiscoveRx beta-arrestin cells, luminescence, 90 min | AID 652048; in the data active means max activation above about 30%; further: 0% is about no effect
Target sequence (P35462 whole entry, looked up): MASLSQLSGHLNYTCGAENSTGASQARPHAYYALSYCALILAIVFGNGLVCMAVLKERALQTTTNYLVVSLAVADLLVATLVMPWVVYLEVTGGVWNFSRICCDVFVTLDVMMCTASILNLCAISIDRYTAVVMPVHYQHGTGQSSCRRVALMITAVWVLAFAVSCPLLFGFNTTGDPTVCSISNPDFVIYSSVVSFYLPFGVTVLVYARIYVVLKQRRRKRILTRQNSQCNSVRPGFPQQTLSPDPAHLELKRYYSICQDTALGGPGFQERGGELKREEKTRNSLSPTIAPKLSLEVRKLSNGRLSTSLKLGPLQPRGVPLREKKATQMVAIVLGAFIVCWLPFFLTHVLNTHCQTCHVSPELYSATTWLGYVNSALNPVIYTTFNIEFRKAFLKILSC
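Agonist mode: compounds and dopamine controls were applied to plated cells for 90 min at 37 degrees C after an overnight attachment at 1500 cells/well. Luminescent read-out followed 30 - 60 minutes at room temperature with DiscoveRx detection reagent.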
D3 antag = D3 dopamine receptor (human) antagonism | P35462 | D3R cells, DiscoveRx beta-arrestin luminescence, antagonist mode; active compounds read low | max response, negative = inhibition, % | hit rate 2.5% among 360,000 | AID 652054; in the data active means max response below about -50%; inconclusive means no clear call, values can overlap the other calls; further: on the % scale 0 is the no-effect control and ±100 the full control effect
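Cells plated overnight at 1500 cells/well, then exposed to library compounds with dopamine controls for 90 minutes at 37 degrees C. DiscoveRx reagent added for 30–60 minutes at room temperature; luminescence read, quantitative HTS format.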
An asterisk follows results filed as active; ! = not active in a repeat; [ ] = remark or other dose. Unless noted, the call rests on the fitted dose curve; in most records, active means well fitted curve in the direction sought with a large enough effect; inconclusive means small, poorly fitted or top-dose-only effect, or another doubt; inactive means no such curve, though single readings can be large; an effect the other way counts as inactive or inconclusive.

What do the screens show for `CCOC(=O)c1c(S(=O)(=O)N2CCC(C(=O)Nc3cccc(C)n3)CC2)c(C)n(C)c1C`?
KB-3-1 cytotox: inactive; KB-V1 MDR tox: inactive; D3 ag: -1

What do the screens show for `COc1ccc(C(CNC(=O)COc2ccc(F)cc2Cl)N2CCCCC2)cc1` (configuration not stated)?
MCF10A rereplic: -6%; SW480 rerep: -7%; KB-3-1 cytotox: inactive; KB-V1 MDR tox: inactive; D3 ag: -14; D3 antag: -26

How did O=C(COc1ccccc1Cl)OCc1cc(=O)n2nc(C3CCCCC3)sc2n1 do in these assays?
KB-3-1 cytotox: inactive; KB-V1 MDR tox: inactive; D3 ag: 4

What do the screens show for `CCN1CCc2nc3sc(C(=O)N4CCc5ccccc5C4)c(N)c3cc2C1`?
MCF10A rereplic: 18µM*; SW480 rerep: 3%; KB-3-1 cytotox: inactive; KB-V1 MDR tox: inconclusive; D3 ag: -7; D3 antag: -18

Results for CC1CCN(CCCNC(=O)c2cc(Sc3ccc(F)cc3)nc3ccccc23)CC1 ?
D3 ag: -34

Results for COc1ccc(NS(=O)(=O)c2cc3[nH]c(=O)c(=O)[nH]c3cc2C)cc1OC ?
D3 ag: 11

How did CC1(C)S[C@@H]2[C@H](NC(=O)Cc3ccccc3)C(=O)N2[C@H]1C(=O)O (tested in a mixture with another compound) do in these assays?
D3 ag: -6

How did CN1CC(c2ccccc2)C2(SC(=S)N(Cc3ccco3)C2=O)C12C(=O)Nc1ccccc12 (configuration not stated) do in these assays?
MCF10A rereplic: 6.5µM*; SW480 rerep: inconclusive; KB-3-1 cytotox: 21µM*; KB-V1 MDR tox: inconclusive; D3 ag: -28; D3 antag: inconclusive

What do the screens show for `O=C(CSc1nnc(Cc2cccs2)n1C1CCCCC1)N1CCN(C(=O)c2ccco2)CC1`?
MCF10A rereplic: 3%; SW480 rerep: 0%; KB-3-1 cytotox: inactive; KB-V1 MDR tox: inactive; D3 ag: -8; D3 antag: -62*

How did CCOc1ccc(NC(=O)Nc2cc3c(cc2N2CCCCC2)n(C)c(=O)n3C)cc1 do in these assays?
KB-3-1 cytotox: inactive; KB-V1 MDR tox: inactive; D3 ag: -2

Results for O=C(CCCn1c(=S)[nH]c2cc3c(cc2c1=O)OCO3)N1CCN(c2ccc(F)cc2)CC1 ?
MCF10A rereplic: 1%; SW480 rerep: -1%; KB-3-1 cytotox: inactive; KB-V1 MDR tox: inactive; D3 ag: 36*; D3 antag: 51

How did COc1ccc(C=O)cc1COc1ccc([N+](=O)[O-])c(C)c1 do in these assays?
MCF10A rereplic: inconclusive; SW480 rerep: 15µM*; KB-3-1 cytotox: inactive; KB-V1 MDR tox: inactive; D3 ag: -2; D3 antag: 10

Results for Cc1ccccc1-n1c(SCC(=O)Nc2ccc3c(c2)OCO3)nnc1-c1ccccn1 ?
MCF10A rereplic: 21%; SW480 rerep: inconclusive; KB-3-1 cytotox: inconclusive; KB-V1 MDR tox: 2.1µM*; D3 ag: 2; D3 antag: 22

How did Cc1cccc(NC(=O)CSc2nc3c([nH]c4ccccc43)c(=O)n2-c2ccc(F)cc2)c1C do in these assays?
D3 ag: -4

What do the screens show for `CN(C)CCOc1ccccc1-c1ccccc1`?
MCF10A rereplic: -2%; SW480 rerep: -1%; KB-3-1 cytotox: inactive; KB-V1 MDR tox: inactive; D3 ag: -10; D3 antag: inconclusive

What do the screens show for `Cc1c(NC2(C#N)CCCC2)c(=O)n(-c2ccccc2)n1C`?
MCF10A rereplic: inconclusive; SW480 rerep: -2%; KB-3-1 cytotox: inactive; KB-V1 MDR tox: inactive; D3 ag: 2; D3 antag: 20

How did CC1CCCC(C)N1c1ccc(S(=O)(=O)N2CCOCC2)cc1Cl (configuration not stated) do in these assays?
MCF10A rereplic: 8.2µM*; SW480 rerep: inconclusive; KB-3-1 cytotox: inactive; KB-V1 MDR tox: inconclusive; D3 ag: -3; D3 antag: 1

Results for COc1ccc(C(NC(C)=O)c2cc(Cl)c3cccnc3c2O)cc1OC (configuration not stated) ?
MCF10A rereplic: inconclusive; SW480 rerep: 1.6µM*; KB-3-1 cytotox: inconclusive; KB-V1 MDR tox: inactive; D3 ag: 15; D3 antag: 2

What do the screens show for `CC[C@@H](C)[C@@H](C(=O)N1CCN(C(=O)OC(C)(C)C)CC1)n1cc(CCCCNC(=O)OC(C)(C)C)nn1`?
MCF10A rereplic: inconclusive; SW480 rerep: -4%; KB-3-1 cytotox: inconclusive; KB-V1 MDR tox: 21µM*; D3 ag: 53*; D3 antag: 142

How did O=C(Cc1ccc(Br)cc1)Nc1ncc([N+](=O)[O-])s1 do in these assays?
MCF10A rereplic: inconclusive; SW480 rerep: 6%; KB-3-1 cytotox: 21µM*; KB-V1 MDR tox: inconclusive; D3 ag: 6; D3 antag: 13

Results for COc1ccc(Cl)cc1NC(=O)N1CCN(S(=O)(=O)c2ccc3c(ccn3C)c2)CC1 ?
KB-3-1 cytotox: inactive; KB-V1 MDR tox: inactive; D3 ag: -10

Results for COc1ccc(CNC(=O)C(C)N2CCN(S(=O)(=O)c3ccccc3F)CC2)cc1 (configuration not stated) ?
MCF10A rereplic: -2%; SW480 rerep: -3%; KB-3-1 cytotox: inactive; KB-V1 MDR tox: 23µM*; D3 ag: 3; D3 antag: 0

Results for COc1ccc2c(CC(=O)N[C@@H](Cc3ccccc3)C(=O)O)cc(=O)oc2c1 ?
MCF10A rereplic: -4%; SW480 rerep: -4%; KB-3-1 cytotox: inactive; KB-V1 MDR tox: inactive; D3 ag: -8; D3 antag: 3

Results for Cc1nn(CCC(=O)Nc2cc(F)ccc2F)c(=O)c2nn(-c3ccccc3)c(C)c12 ?
KB-3-1 cytotox: inactive; KB-V1 MDR tox: inactive; D3 ag: -6
